Records with an inconclusive call do not appear. A call without a number means that no potency is given here. Active and inactive are the calls of the source. Calls come from the whole dose curve; as a rule, active = well fitted cell-killing curve with a large enough effect; inconclusive = small, poorly fitted or top-dose-only effect, or effect the other way; inactive = no such curve, though single readings can be large or run the other way.
What follows are molecules tested on SKOV3 (assay: Confirmatory qHTS for gynecologic anti-cancer compounds from libraries of approved drugs and bioactive compounds). Conditions: gynecologic cancer cell panel viability, ATPlite luminescence, 48 h; series mostly up to 57.6 µM.
Method in brief: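 Viability is measured as ATP-dependent luciferase light using ATPlite, read 15 min after reagent addition at room temperature. Compounds, in DMSO, span 57.5 uM down to 0.977 nM over 11 threefold steps for 48 h.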
Note: nearly all actives have a fitted effect of over 55% in size.
Potency is the fitted concentration of half-maximal effect.

Row | Structure (SMILES) | Potency
1 | O=c1cc(CN2CCOCC2)occ1OCCCCCSc1ccnc2cc(C(F)(F)F)ccc12 | inactive
2 | COc1ccc2cc3[n+](cc2c1OC)CCc1cc2c(cc1-3)OCO2 | inactive
3 | Cc1ccc(C(=O)Nc2cccc(C(F)(F)F)c2)cc1-c1ccc2nc(NCCN3CCOCC3)ncc2c1 | 12200 nM (active)
4 | COc1cccc2c1C(=O)c1c(O)c3c(c(O)c1C2=O)C[C@@](O)(C(=O)CO)C[C@@H]3O[C@H]1C[C@H](N)[C@H](O)[C@H](C)O1 | 432 nM (active)
5 | CCn1c(-c2nonc2N)nc2c(C#CC(C)(C)O)ncc(OCC3CCCNC3)c21 (stereo not drawn) | inactive
6 | CN(C)C/C=C/C(=O)Nc1cc2c(Nc3ccc(F)c(Cl)c3)ncnc2cc1OC1CCOC1 (stereo not drawn) | inactive
7 | Cc1cnc(Nc2ccc(OCCN3CCCC3)cc2)nc1Nc1cccc(S(=O)(=O)NC(C)(C)C)c1 | 10900 nM (active)
8 | C[C@]12CCC(=O)C=C1CC[C@@H]1[C@@H]2[C@@H](O)C[C@@]2(C)[C@H]1CC[C@]2(O)C(=O)CO | inactive
9 | Cn1c(=O)c(F)c(Nc2ccc(I)cc2F)c2c(=O)n(CC(O)CO)cnc21 (stereo not drawn) | 485 nM (active)
10 | COc1ccc(OC)c(-c2nnc3ccc(-c4ccc(OC)c(O[C@@H]5CCOC5)c4)nn23)c1 | inactive
11 | COc1ccc(CCC(=O)c2c(O)cc(O[C@@H]3O[C@H](CO)[C@@H](O)[C@H](O)[C@H]3O[C@@H]3O[C@@H](C)[C@H](O)[C@@H](O)[C@H]3O)cc2O)cc1O | inactive
12 | O=c1[nH]c(=O)n([C@H]2C[C@H](O)[C@@H](CO)O2)cc1Br | inactive
13 | COc1cc2c(Oc3ccc(-c4cnc(Nc5ccc(F)cc5)n(C)c4=O)cc3F)ccnc2cc1OCCCN1CCOCC1 | inactive
14 | OCCNC1CCCc2c1[nH]c1ccc(-c3ccccc3)cc21 (stereo not drawn) | 30600 nM (active)
15 | COc1cc(Nc2ncc3c(n2)-c2ccc(Cl)cc2C(c2c(F)cccc2OC)=NC3)ccc1C(=O)O | inactive
16 | Cc1ccc(NC(=O)c2ccc(CN3CCN(C)CC3)cc2)cc1Nc1nccc(-c2cccnc2)n1 | inactive
17 | CC(=O)c1cnc2ccc(-c3cc(Cl)c(O)c(Cl)c3)nc2c1NC1CCC(CN(C)C)CC1 (stereo not drawn) | 498 nM (active)

Row | Structure (SMILES) | Potency
18 | CC(C)Nc1cc(-c2c[nH]c(C(=O)N[C@H](CO)c3cccc(Cl)c3)c2)c(Cl)cn1 | inactive
19 | COc1cc2c(c(OC)c1OC)-c1ccc(OC)c(=O)cc1[C@@H](NC(C)=O)CC2 | inactive
20 | COc1cccc2cc(-c3nc(C4CCC(C(=O)O)CC4)n4ncnc(N)c34)[nH]c12 (stereo not drawn) | 1090 nM (active)
21 | CC[C@@]1(O)C(=O)OCc2c1cc1n(c2=O)Cc2cc3c(CN(C)C)c(O)ccc3nc2-1 | 544 nM (active)
22 | COc1cc2c(cc1-c1c(C)noc1C)ncc1[nH]c(=O)n(C(C)c3ccccn3)c12 (stereo not drawn) | inactive
23 | CC(C)C[C@H](NC(=O)[C@H](Cc1ccccc1)NC(=O)c1cnccn1)B(O)O | 3060 nM (active)
24 | CCN1CCN(Cc2ccc(Nc3ncc(F)c(-c4cc(F)c5nc(C)n(C(C)C)c5c4)n3)nc2)CC1 | inactive
25 | CCC(=O)N1CCN(c2ccc(-n3c(=O)ccc4cnc5ccc(-c6cnc7ccccc7c6)cc5c43)cc2C(F)(F)F)CC1 | 4.4 nM (active)
26 | COc1ccc2c(c1)c(CC(=O)O)c(C)n2C(=O)c1ccc(Cl)cc1 | inactive
27 | NS(=O)(=O)c1ccc(Nc2nc(OCC3CCCCC3)c3[nH]cnc3n2)cc1 | inactive
28 | O=C(c1ccc(F)c(F)c1Nc1ccc(I)cc1F)N1CC(O)([C@@H]2CCCCN2)C1 | 6110 nM (active)
29 | C=CC(=O)Nc1cc2c(Nc3ccc(F)c(Cl)c3)ncnc2cc1OCCCN1CCOCC1 | 24300 nM (active)
30 | NC(=O)c1cnc(-c2ccc(C3(N)CCC3)cc2)c(-c2ccccc2)c1 | 9680 nM (active)
31 | Nc1ccccc1NC(=O)c1ccc(CNC(=O)OCc2cccnc2)cc1 | 2170 nM (active)
32 | CNC(=O)c1ccccc1Nc1nc(Nc2ccc(N3CCOCC3)cc2OC)ncc1Cl | 6850 nM (active)
33 | CN(C)C1CCN(C(=O)c2ccc(NC(=O)Nc3nc(N4CCOCC4)nc(N4CCOCC4)n3)cc2)CC1 | 109 nM (active)

— PubChem BioAssay AID1345085 (National Center for Advancing Translational Sciences (NCATS), 2018)
